One experiment relates to PAK3. The note with it: concentration: 1 μM, replicates: in singlicate; n = 1.
Turning to `CCC(CC)(CC)n1cnc2c(N)ncnc21` [SKF-97620], the “%Inh” value is on record as 14%.

Take `Cc1ccc(NC(=O)c2cccc(C#N)c2)cc1-c1ccc(C(=O)Nc2ccncc2)cc1` [GSK1398463]: the “%Inh” value turned out to be 0%.

Consider `CSc1nn2c(=O)cc(N3CCOCC3)nc2n1Cc1cccc(Cl)c1Cl` [GSK2347225], for which the “%Inh” value stood at 15%.

For the compound `FC(F)(F)c1cc(Nc2nccc(-c3c(-c4ccc(Cl)cc4)nn4ncccc34)n2)ccc1Cl` [GW829351], the “%Inh” value came out at 0%.

As to `CC(=O)Nc1n[nH]c2ncc(-c3ccccc3)cc12` [SB-548492], the “%Inh” value stood at 0%.

For `O=C(Nc1n[nH]c2nc(-c3ccco3)c(Br)cc12)c1ccc(CN2CCCC2)cc1.O=C(O)[C@H](O)[C@@H](O)C(=O)O` [SB-742352], the “%Inh” value was found to be 0%.

Turning to `O=C(NCCCN1CCCC1=O)c1cnc(NCc2cc(Cl)ccc2Cl)nc1NC1CCNCC1`, the “%Inh” value was 0%.

On to `Nc1nccc2scc(-c3ccc4c(c3)CCN4C(=O)Cc3cc(F)ccc3F)c12` [GSK2587663], for which the “%Inh” value amounted to 19%.

As to `CN1CCC(n2cnc(-c3ccc(F)cc3)c2-c2ccnc(NC3CCNCC3)n2)CC1` [SB-229482], the “%Inh” value came to 13%.

`Oc1ccc2ncnc(Nc3ccc(OCc4ccccc4)cc3)c2c1` [GI262866]: the “%Inh” value stood at 87%.

Turning to `COc1ccc(NC(=O)c2ccc(-c3cc(-c4nnc(C)o4)ccc3C)cc2)cc1` [GW595885], the “%Inh” value is listed as 0%.

As to `CC(C)N1CCC(n2cnc(-c3ccc(F)cc3)c2-c2ccnc(N)n2)CC1` [SB-223132], the “%Inh” value is listed as 0%.

`COc1ccc(Nc2nccc(N3CCC(NC(=O)Nc4ccc5c(c4)OCO5)C3)n2)cc1` (stereo not drawn) [GSK1379745]: the “%Inh” value amounted to 0%.

As to `COC(=O)c1cccc(NC(=O)NCCNc2ccnc(Nc3ccc(F)cc3)n2)c1` [GSK1379883], the “%Inh” value is recorded as 0%.

With `COc1cc2c(Nc3cccc(NC(=O)c4ccccc4)c3)ncnc2cc1OCCCN1CCOCC1` [GSK223810], the “%Inh” value amounted to 5%.

`O=C(Nc1ccccc1)Nc1ccc(Oc2ccc3nccn3n2)cc1`: the “%Inh” value was found to be 0%.

In the case of `Nc1nc(-c2ccccn2)c(-c2ccnc3ccccc23)s1` [GW548057], the “%Inh” value turned out to be 0%.

For the compound `Cc1ccc(O)cc1Nc1cc(C(F)(F)F)nc2ccc(-c3ccncc3)cc12` [GW630823], the “%Inh” value amounted to 0%.

In the case of `Fc1cccc(COc2ccc(Nc3ncnc4sc(-c5ccc[nH]5)cc34)cc2Cl)c1` [GW707818], the “%Inh” value is listed as 0%.

With `Fc1cccc(COc2ccc(Nc3ncnc4cc[nH]c34)cc2Cl)c1`, the “%Inh” value is on record as 10%.

On to `Nc1nc(-c2ccc3c(N)n[nH]c3c2)cc(N2CCC[C@@H](C(=O)Nc3ccccc3)C2)n1.O=C(O)C(F)(F)F.O=C(O)C(F)(F)F` [GSK2288359], for which the “%Inh” value was determined as 27%.

Take `O=C(CCO)NCCn1ccc2ncnc(Nc3ccc(Oc4cccc(C(F)(F)F)c4)c(Cl)c3)c21`: the “%Inh” value stood at 28%.

As to `CNc1nccc(-c2c(-c3ccc(F)cc3)ncn2CCCN2CCOCC2)n1` [SB-222516], the “%Inh” value is given as 0%.

For the compound `Cc1ccc(C)c(NC(=O)NCCNc2ccnc(Nc3ccc(F)cc3)n2)c1` [GSK1379878], the “%Inh” value worked out at 0%.

With `CC(C)(C)c1ccc(-n2cnc3c(N)ncnc32)cc1` [SKF-97263], the “%Inh” value was found to be 22%.

As to `CS(=O)(=O)CCNCc1nc(-c2ccc3ncnc(Nc4ccc(OCc5cccc(F)c5)c(Cl)c4)c3c2)cs1.Cl` [GW583340], the “%Inh” value is reported as 0%.

Take `CCCc1ccc(S(=O)(=O)NC2CCN(c3ccnc(Nc4ccc(OC)cc4)n3)C2)cc1` (stereo not drawn) [GSK1379737]: the “%Inh” value worked out at 100%.

Take `FC(F)(F)c1ccc(-c2nn3ncccc3c2-c2ccnc(Nc3cccc(C(F)(F)F)c3)n2)cc1` [GW828205]: the “%Inh” value is listed as 0%.

On to `Cc1cccc(-c2nc(Nc3ccc4[nH]nnc4c3)c3ccccc3n2)n1` [GW867587], for which the “%Inh” value is 0%.

As to `O=C(Nc1ccccc1F)NC1CCN(c2ccnc(Nc3ccc(F)cc3)n2)C1` (stereo not drawn) [GSK1379722], the “%Inh” value is 0%.

For `COc1ccc(NC(=O)Nc2ccc(C)c(-c3ccc(C(=O)Nc4ccncc4)cc3)c2)cc1` [GSK1398475], the “%Inh” value is listed as 3%.

With `Clc1ccc(-c2cc(-c3c[nH]nc3-c3ccccn3)ccn2)cc1` [GW681251], the “%Inh” value worked out at 2%.

In the case of `Clc1cc(Nc2ncnc3cc[nH]c23)ccc1OCc1ccccn1`, the “%Inh” value stood at 39%.

Regarding `CNc1nccc(-c2c(-c3ccc(F)cc3)ncn2C2CCN(C)CC2)n1` [SB-222903], the “%Inh” value is given as 0%.

For `c1ccc(-c2ccc3c(-c4ccnc(Nc5ccc6c(c5)OCCO6)n4)cnn3n2)cc1` [GW818941], the “%Inh” value worked out at 18%.

Consider `COc1ccc(-c2nc3n(c2-c2ccncc2)CCC3)cc1` [SKF-104493], for which the “%Inh” value is 0%.

For the next experiment, the system named is PAK4. The note with it: concentration: 1 μM, replicates: in singlicate; n = 1.
In the case of `CCC(CC)(CC)n1cnc2c(N)ncnc21` [SKF-97620], the “%Inh” value was 0%.

Take `Cc1ccc(NC(=O)c2cccc(C#N)c2)cc1-c1ccc(C(=O)Nc2ccncc2)cc1` [GSK1398463]: the “%Inh” value is recorded as 0%.

With `CSc1nn2c(=O)cc(N3CCOCC3)nc2n1Cc1cccc(Cl)c1Cl` [GSK2347225], the “%Inh” value was 0%.

On to `FC(F)(F)c1cc(Nc2nccc(-c3c(-c4ccc(Cl)cc4)nn4ncccc34)n2)ccc1Cl` [GW829351], for which the “%Inh” value turned out to be 0%.

In the case of `CC(=O)Nc1n[nH]c2ncc(-c3ccccc3)cc12` [SB-548492], the “%Inh” value amounted to 4%.

As to `O=C(Nc1n[nH]c2nc(-c3ccco3)c(Br)cc12)c1ccc(CN2CCCC2)cc1.O=C(O)[C@H](O)[C@@H](O)C(=O)O` [SB-742352], the “%Inh” value came to 0%.

In the case of `O=C(NCCCN1CCCC1=O)c1cnc(NCc2cc(Cl)ccc2Cl)nc1NC1CCNCC1`, the “%Inh” value was determined as 3%.

For `Nc1nccc2scc(-c3ccc4c(c3)CCN4C(=O)Cc3cc(F)ccc3F)c12` [GSK2587663], the “%Inh” value was determined as 0%.

Turning to `CN1CCC(n2cnc(-c3ccc(F)cc3)c2-c2ccnc(NC3CCNCC3)n2)CC1` [SB-229482], the “%Inh” value stood at 8%.

In the case of `Oc1ccc2ncnc(Nc3ccc(OCc4ccccc4)cc3)c2c1` [GI262866], the “%Inh” value was determined as 0%.

Take `COc1ccc(NC(=O)c2ccc(-c3cc(-c4nnc(C)o4)ccc3C)cc2)cc1` [GW595885]: the “%Inh” value came out at 0%.

In the case of `CC(C)N1CCC(n2cnc(-c3ccc(F)cc3)c2-c2ccnc(N)n2)CC1` [SB-223132], the “%Inh” value is listed as 26%.

For `COc1ccc(Nc2nccc(N3CCC(NC(=O)Nc4ccc5c(c4)OCO5)C3)n2)cc1` (stereo not drawn) [GSK1379745], the “%Inh” value stood at 0%.

Take `COC(=O)c1cccc(NC(=O)NCCNc2ccnc(Nc3ccc(F)cc3)n2)c1` [GSK1379883]: the “%Inh” value is listed as 0%.

As for `COc1cc2c(Nc3cccc(NC(=O)c4ccccc4)c3)ncnc2cc1OCCCN1CCOCC1` [GSK223810], the “%Inh” value was 0%.

`O=C(Nc1ccccc1)Nc1ccc(Oc2ccc3nccn3n2)cc1`: the “%Inh” value was 0%.

For the compound `Nc1nc(-c2ccccn2)c(-c2ccnc3ccccc23)s1` [GW548057], the “%Inh” value was 0%.

For `Cc1ccc(O)cc1Nc1cc(C(F)(F)F)nc2ccc(-c3ccncc3)cc12` [GW630823], the “%Inh” value is given as 21%.

Turning to `Fc1cccc(COc2ccc(Nc3ncnc4sc(-c5ccc[nH]5)cc34)cc2Cl)c1` [GW707818], the “%Inh” value is recorded as 6%.

For `Fc1cccc(COc2ccc(Nc3ncnc4cc[nH]c34)cc2Cl)c1`, the “%Inh” value came out at 26%.

Consider `Nc1nc(-c2ccc3c(N)n[nH]c3c2)cc(N2CCC[C@@H](C(=O)Nc3ccccc3)C2)n1.O=C(O)C(F)(F)F.O=C(O)C(F)(F)F` [GSK2288359], for which the “%Inh” value was determined as 0%.

Take `O=C(CCO)NCCn1ccc2ncnc(Nc3ccc(Oc4cccc(C(F)(F)F)c4)c(Cl)c3)c21`: the “%Inh” value came out at 0%.

Turning to `CNc1nccc(-c2c(-c3ccc(F)cc3)ncn2CCCN2CCOCC2)n1` [SB-222516], the “%Inh” value is given as 0%.

Consider `Cc1ccc(C)c(NC(=O)NCCNc2ccnc(Nc3ccc(F)cc3)n2)c1` [GSK1379878], for which the “%Inh” value is 0%.

With `CC(C)(C)c1ccc(-n2cnc3c(N)ncnc32)cc1` [SKF-97263], the “%Inh” value was found to be 0%.

In the case of `CS(=O)(=O)CCNCc1nc(-c2ccc3ncnc(Nc4ccc(OCc5cccc(F)c5)c(Cl)c4)c3c2)cs1.Cl` [GW583340], the “%Inh” value is recorded as 0%.

On to `CCCc1ccc(S(=O)(=O)NC2CCN(c3ccnc(Nc4ccc(OC)cc4)n3)C2)cc1` (stereo not drawn) [GSK1379737], for which the “%Inh” value was found to be 0%.

Regarding `FC(F)(F)c1ccc(-c2nn3ncccc3c2-c2ccnc(Nc3cccc(C(F)(F)F)c3)n2)cc1` [GW828205], the “%Inh” value worked out at 7%.

On to `Cc1cccc(-c2nc(Nc3ccc4[nH]nnc4c3)c3ccccc3n2)n1` [GW867587], for which the “%Inh” value was found to be 0%.

As to `O=C(Nc1ccccc1F)NC1CCN(c2ccnc(Nc3ccc(F)cc3)n2)C1` (stereo not drawn) [GSK1379722], the “%Inh” value came to 0%.

As to `COc1ccc(NC(=O)Nc2ccc(C)c(-c3ccc(C(=O)Nc4ccncc4)cc3)c2)cc1` [GSK1398475], the “%Inh” value worked out at 0%.

With `Clc1ccc(-c2cc(-c3c[nH]nc3-c3ccccn3)ccn2)cc1` [GW681251], the “%Inh” value is listed as 39%.

For `Clc1cc(Nc2ncnc3cc[nH]c23)ccc1OCc1ccccn1`, the “%Inh” value is given as 10%.

For `CNc1nccc(-c2c(-c3ccc(F)cc3)ncn2C2CCN(C)CC2)n1` [SB-222903], the “%Inh” value is given as 0%.

On to `c1ccc(-c2ccc3c(-c4ccnc(Nc5ccc6c(c5)OCCO6)n4)cnn3n2)cc1` [GW818941], for which the “%Inh” value came out at 0%.

In the case of `COc1ccc(-c2nc3n(c2-c2ccncc2)CCC3)cc1` [SKF-104493], the “%Inh” value is 0%.

For the origin of these results see article PMC5540273 (PLoS ONE, 2017).
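Also: KINOMEscan kinase panel screen.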
